Test results as given in PubChem BioAssay.
Several values for one entry are separate records, joined by “and”; a condition that tells them apart may be missing. Equal values may be shown once. Results filed as inconclusive are left out. Some compounds were tested as several samples or in several runs, with calls that do not always agree. Activity calls are given as the source filed them.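 Rule for the calls, unless noted: active = compounds whose cell count with miR-34 switched on is under 0.7 times the count with it off; inactive = the rest.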

Assays:
[1] = SU-DIPG-VI glioma cell viability, MIPE4.0 library, CellTiter-Glo luminescence, qHTS (AID 1347066; cut-off not given, nearly all actives have AC50 up to about 30 µM;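 note: cells exposed to compound for 48 hours before readout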); conditions: CellTiter-Glo ATP luminescence
[2] = sensitizers of A549 cells to miR-34 induction, primary screen, imaging, A549 dox-inducible miR-34, nuclei and caspase counts (AID 1347080); conditions: A549 miR-34 inducible, Hoechst nuclei count, 48 h
[3] = survival rescue of mitochondrial mutant cells in low glucose, primary screen, MELAS cybrids, Rieske KO mouse fibroblasts, CellTiter-Glo (AID 1508586;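 active = mean z-score across replicates of 1.96 or higher in either the MELAS or the Rieske mutant cell line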;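 note: z relative to plate mean and SD of compound and empty wells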)
[4] = target: NAD(+) hydrolase SARM1 (Homo sapiens) (UniProt Q6SZW1); assay: SARM1 TIR NADase inhibitors, cell lysate, NAD-Glo luminescence (AID 1508614;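 active = compound whose remaining NAD level is above about 45 nM, limit read from the data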;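 note: higher remaining NAD means stronger inhibition of SARM1 NADase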); conditions: SAM-TIR HEK293T lysate NADase, at 1 µM, stronger effect = higher value
[5] = target: Mitogen-activated protein kinase 7 (Homo sapiens) (UniProt Q13164); assay: ERK5 transactivation activators in reporter cells, primary screen, cell-based, HTS (AID 1508626;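 active = luciferase signal above three times the same-plate solvent-only control wells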;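 note: luciferase driven by Gal4-ERK5 fusion binding five Gal4 sites before minimal TATA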); conditions: HeLa Gal4-ERK5 transactivation, 18 h, at 5 µM, stronger effect = higher value
[6] = viability rescue of complex I mutant cybrids, primary screen, cell-based, galactose medium, ATP luminescence (AID 1645843;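 active = z-score of at least 1.8 in each of two replicates, scored against plate mean and spread of sample wells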;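 note: positive z means more ATP and so rescue of galactose-driven cybrid death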); conditions: complex I mutant cybrid cells, 72 h, stronger effect = higher value
[7] = phospholipid biosynthesis inhibitors in animal cells, primary screen, cell-based, LOPAC library, screen 4 (AID 1347384; call rule not given here); conditions: phospholipid biosynthesis inhibition screen, at 10 µM
[8] = JHH-DIPG-1 glioma cell viability, MIPE5.0 library, CellTiter-Glo luminescence, qHTS (AID 1347067; cut-off not given, nearly all actives have AC50 up to about 26 µM;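 note: cells exposed to compound for 48 hours before readout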); conditions: JHH-DIPG-1 glioma viability, CellTiter-Glo ATP luminescence
[9] = SU-DIPG-XXV glioma cell viability, MIPE5.0 library, qHTS (AID 1347068; cut-off not given, nearly all actives have IC50 up to about 30 µM)
[10] = inhibitors of Cryptococcus chitosan production, flow cytometry, Cibacron Brilliant Red staining (AID 1347148; call rule not given here;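 note: compound exposure lasted three days at 37 degrees C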); conditions: Cryptococcus neoformans chitosan, stronger effect = lower value; at 10 µM unless noted
[11] = stronger effect = lower value, cell number ratio, induced over uninduced
[12] = measured here: relative caspase fold change +Dox/-Dox
[13] = measured here: total cells with miR-34 induction, stronger effect = lower value
[14] = measured here: total cells without miR-34 induction
[15] = MELAS cybrid survival, CellTiter-Glo 48 h, stronger effect = higher value
[16] = Rieske KO mouse fibroblast survival, CellTiter-Glo 72 h

Sequence of NAD(+) hydrolase SARM1 (Homo sapiens) (Q6SZW1 whole entry, looked up, the tested form may be a part): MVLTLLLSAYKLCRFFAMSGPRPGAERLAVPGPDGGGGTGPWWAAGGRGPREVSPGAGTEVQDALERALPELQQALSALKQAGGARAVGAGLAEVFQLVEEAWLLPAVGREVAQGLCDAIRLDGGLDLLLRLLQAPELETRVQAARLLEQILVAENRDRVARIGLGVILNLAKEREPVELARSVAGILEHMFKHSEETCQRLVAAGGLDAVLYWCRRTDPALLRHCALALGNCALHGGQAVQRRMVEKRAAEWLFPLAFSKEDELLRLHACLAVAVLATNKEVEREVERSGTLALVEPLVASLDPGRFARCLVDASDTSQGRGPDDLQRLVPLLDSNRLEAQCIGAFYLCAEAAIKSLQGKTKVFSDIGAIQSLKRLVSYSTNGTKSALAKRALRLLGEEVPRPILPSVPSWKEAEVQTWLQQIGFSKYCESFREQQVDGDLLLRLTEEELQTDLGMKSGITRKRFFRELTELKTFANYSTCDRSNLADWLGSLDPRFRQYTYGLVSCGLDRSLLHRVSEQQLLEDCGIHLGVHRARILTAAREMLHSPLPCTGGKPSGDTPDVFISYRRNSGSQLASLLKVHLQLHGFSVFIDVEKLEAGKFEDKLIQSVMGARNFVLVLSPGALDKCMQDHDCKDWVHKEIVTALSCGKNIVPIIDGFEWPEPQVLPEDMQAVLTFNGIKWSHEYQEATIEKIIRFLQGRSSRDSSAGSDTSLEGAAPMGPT
Sequence of Mitogen-activated protein kinase 7 (Homo sapiens) (Q13164 whole entry, looked up, the tested form may be a part): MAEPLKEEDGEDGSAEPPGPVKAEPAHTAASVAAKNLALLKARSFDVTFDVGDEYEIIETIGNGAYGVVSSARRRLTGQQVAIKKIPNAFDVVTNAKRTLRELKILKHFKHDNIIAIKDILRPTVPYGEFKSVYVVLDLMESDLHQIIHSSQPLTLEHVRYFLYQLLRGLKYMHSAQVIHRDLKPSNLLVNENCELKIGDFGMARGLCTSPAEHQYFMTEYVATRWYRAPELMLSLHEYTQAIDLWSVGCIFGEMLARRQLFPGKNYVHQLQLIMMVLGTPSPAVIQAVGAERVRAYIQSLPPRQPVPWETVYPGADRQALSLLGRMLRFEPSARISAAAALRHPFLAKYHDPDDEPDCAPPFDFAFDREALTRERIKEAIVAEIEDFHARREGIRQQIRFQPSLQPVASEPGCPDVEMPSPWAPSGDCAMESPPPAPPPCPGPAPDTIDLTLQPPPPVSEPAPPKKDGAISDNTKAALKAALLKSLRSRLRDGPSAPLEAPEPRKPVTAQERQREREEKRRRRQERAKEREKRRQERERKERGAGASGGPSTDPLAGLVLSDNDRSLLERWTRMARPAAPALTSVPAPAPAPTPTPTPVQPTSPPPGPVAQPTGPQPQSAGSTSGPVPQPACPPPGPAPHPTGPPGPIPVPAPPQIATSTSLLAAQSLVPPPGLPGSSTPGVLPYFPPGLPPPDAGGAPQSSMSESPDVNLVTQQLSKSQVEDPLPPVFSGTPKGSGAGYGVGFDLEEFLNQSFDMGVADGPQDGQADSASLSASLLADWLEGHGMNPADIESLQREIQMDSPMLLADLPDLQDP

Row | SMILES | outcome [1] | fold change [2, 11] | fold change [2, 12] | cell count [2, 13] | cell count [2, 14] | z-score [3, 15] | z-score [3, 16] | remaining NAD [4] | luciferase signal [5] | z-score [6] | outcome [7] | outcome [8] | outcome [9] | fold fluorescence [10]
1 | Cc1onc(-c2ccccc2)c1C(=O)N[C@@H]1C(=O)N2[C@@H]1SC(C)(C)[C@@H]2C(=O)O | inactive | 0.877 (inactive) | 6.72 | 9940 | 11300 | 0.677 (inactive) and 0.0608 (inactive) | -0.0856 and 0.018 | 10 nM (inactive) | 64 AU (inactive) | 0.945 (inactive) | – | – | – | –
2 | CC(CN(C)C)CN1c2ccccc2CCc2ccccc21 (stereo not given) | – | 1.11 (inactive) and 0.82 (inactive) and 0.914 (inactive) | 1.28 and 1.05 and 3.48 | 8450 and 7420 and 11100 | 7640 and 9050 and 12100 | -0.24 (inactive) | -0.99 | 10 nM (inactive) | 64 AU (inactive) | -1.16 (inactive) | inactive | – | – | –
3 | COc1cc(C(=O)NS(=O)(=O)c2ccccc2C)ccc1Cc1cn(C)c2ccc(NC(=O)OC3CCCC3)cc12 | – | – | – | – | – | -0.216 (inactive) and 0.374 (inactive) and -0.157 (inactive) | 0.567 and -0.073 and 0.0854 | – | – | 1.64 (inactive) and 1.23 (inactive) | – | inactive | inactive | –
4 | O=C(O)CN1C(=O)c2cccc3cccc(c23)C1=O | – | 0.898 (inactive) and 0.959 (inactive) and 0.946 (inactive) | 1.04 and 0.818 and 2.08 | 5450 and 8540 and 11100 | 6060 and 8900 and 11700 | – | – | 13 nM (inactive) | 44 AU (inactive) | 0.415 (inactive) | – | – | – | 3.97 [at 195.9 µM] (inactive)
5 | CS(=O)(=O)Nc1ccc([N+](=O)[O-])cc1Oc1ccccc1 | – | – | – | – | – | -0.305 (inactive) and 0.634 (inactive) and -0.303 (inactive) | 1.18 and 0.441 and -0.993 | 10 nM (inactive) | 60 AU (inactive) | 1.54 (inactive) and 2.81 (active) and 0.735 (inactive) | inactive | – | inactive | 4.45 [at 162.2 µM] (inactive)
6 | Cc1nccn1CC1CCc2c(c3ccccc3n2C)C1=O (stereo not given) | inactive | – | – | – | – | -0.478 (inactive) and 0.555 (inactive) and 0.267 (inactive) | 0.23 and 0.514 and 0.91 | 10 nM (inactive) | – | 0.415 (inactive) and 0.495 (inactive) and 0.69 (inactive) | – | – | – | –
7 | CCCc1c(OCCCCc2nn[nH]n2)ccc(C(C)=O)c1O | – | 0.952 (inactive) and 0.923 (inactive) and 1.01 (inactive) | 1 and 1.28 and 1.02 | 9490 and 5900 and 5660 | 9970 and 6400 and 5590 | – | – | – | – | 2.16 (active) | – | – | – | 4.57 (inactive)
8 | CC(=O)OC(C)C[N+](C)(C)C (stereo not given) | – | 0.996 (inactive) and 0.9 (inactive) and 0.916 (inactive) | 1.55 and 1.24 and 1.41 | 9370 and 9670 and 11300 | 9400 and 10700 and 12300 | -0.509 (inactive) | 0.138 | 10 nM (inactive) | 104 AU (inactive) | 0.455 (inactive) | inactive | – | – | –
9 | CC1=C(C(=O)O)N2C(=O)[C@@H](NC(=O)[C@H](N)C3=CCC=CC3)[C@H]2SC1 | inactive | – | – | – | – | – | – | 10 nM (inactive) | 48 AU (inactive) | – | – | – | – | –
10 | CCN(CC)C(C)CN1c2ccccc2Sc2ccccc21 (stereo not given) | – | 1.11 (inactive) and 0.804 (inactive) and 0.894 (inactive) | 1.02 and 1.63 and 0.788 | 9230 and 7320 and 9620 | 8340 and 9100 and 10800 | -0.553 (inactive) | -0.605 | 10 nM (inactive) | 36 AU (inactive) | -0.44 (inactive) | inactive | – | – | –
11 | CN1Cc2c(N)cccc2C(c2ccccc2)C1 (stereo not given) | – | 1.2 (inactive) and 0.943 (inactive) and 0.87 (inactive) | 1.05 and 0.932 and 4.35 | 9850 and 8420 and 10600 | 8240 and 8920 and 12100 | 0.549 (inactive) | 0.0395 | 17 nM (inactive) | 88 AU (inactive) | -0.015 (inactive) | inactive | – | – | –
12 | CCOC(=O)O[C@]1(C(=O)OCCl)CC[C@H]2[C@@H]3CCC4=CC(=O)C=C[C@]4(C)[C@H]3[C@@H](O)C[C@@]21C | – | – | – | – | – | 0.475 (inactive) | 0.287 | – | – | – | – | – | inactive | –
13 | CN(C)CCOC(=O)COc1ccc(Cl)cc1 | – | 1.05 (inactive) and 0.847 (inactive) and 0.935 (inactive) | 2.3 and 1.11 and 0.787 | 9260 and 9320 and 8720 | 8800 and 11000 and 9330 | -0.229 (inactive) and 0.0507 (inactive) | -0.156 and 1.13 | 10 nM (inactive) | 64 AU (inactive) | 1.14 (inactive) | inactive | – | – | –
14 | O=C(O)[C@@H]1[C@H]2C[C@H]3c4[nH]c5ccccc5c4CCN3C[C@@H]2CC[C@@H]1O | – | 0.933 (inactive) | 1.33 | 7540 | 8080 | – | – | – | – | – | – | – | – | –
15 | CC1(C)O[C@H]2CC(=O)OC[C@]23[C@H]2CC[C@@]4(C)[C@H](c5ccoc5)OC(=O)[C@H]5O[C@]54[C@]2(C)C(=O)C[C@@H]13 | inactive | – | – | – | – | – | – | – | 80 AU (inactive) | – | – | – | – | –
16 | CC(=O)N[C@@H](CS)C(=O)O | – | 1.05 (inactive) and 0.885 (inactive) and 0.922 (inactive) | 0.401 and 1.12 and 0.735 | 10500 and 7510 and 10400 | 9960 and 8480 and 11200 | -0.217 (inactive) and 0.201 (inactive) | 0.862 and -0.824 | 10 nM (inactive) | 40 AU (inactive) | 0.55 (inactive) | inactive | – | – | –
17 | CCCC(C(=O)OCCN(CC)CC)(c1ccccc1)c1ccccc1 | – | 0.769 (inactive) and 0.897 (inactive) and 0.979 (inactive) | 1.28 and 1.07 and 2.3 | 4500 and 7370 and 10800 | 5860 and 8210 and 11000 | -2.4 (inactive) | 0.38 | 10 nM (inactive) | 60 AU (inactive) | -1.28 (inactive) | inactive | – | – | –
18 | NS(=O)(=O)c1cc(C(=O)O)c(NCc2ccco2)cc1Cl | inactive | – | – | – | – | -0.297 (inactive) and -0.16 (inactive) and 0.0353 (inactive) | 0.703 and -0.228 and 0.451 | 10 nM (inactive) | 72 AU (inactive) | 0.405 (inactive) and 0.415 (inactive) | – | – | – | –
